Test results as given in PubChem BioAssay (EPA / NIEHS).
Records with an inconclusive call do not appear. Activity calls are given as the source filed them. Rule for the calls: active = hit-call score of the fitted dose curve at least 0.9, where 1 is the maximum; inconclusive = response in the unintended direction; inactive = score below 0.9.

System: not listed separately
Assay: Tanguay_ZF_120hpf_CIRC_legacy: (Legacy) Oregon State University Tanguay Lab 120 Hour Post-fertilization zebrafish Assay for Circulatory Malformation (AID 2283651)
Method in brief: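 Using wild-type Tropical 5D zebrafish, we exposed dechorionated embryos from 6 to 120 hpf in embryo medium with 0.64% DMSO. Circulatory defects were scored as present or absent; 5uM trimethyltin chloride served as positive control.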

SMILES | outcome | AC50
c1ccc(NNc2ccccc2)cc1 | inactive | –
Cc1ccc(N=C=O)cc1N=C=O | inactive | –
[Cl-].[Cl-].[Hg+2] | – | 3.58 µM (active)
CCNS(=O)(=O)C(F)(F)C(F)(F)C(F)(F)C(F)(F)C(F)(F)C(F)(F)C(F)(F)C(F)(F)F | inactive | –
CCC12COCN1COC2 | inactive | –
Oc1ccccc1Cl | inactive | –
Clc1ccc(Cl)c(Cl)c1 | inactive | –
Nc1ccc(Oc2ccc(N)cc2)cc1 | inactive | –
Nc1ccc(N=Nc2ccccc2)cc1 | inactive | –
O=Cc1ccco1 | inactive | –
CCCCOC(=O)c1ccccc1C(=O)OCc1ccccc1 | inactive | –
O=C(O)C1C2CCC(O2)C1C(=O)O (configuration not stated) | inactive | –
COP(=S)(OC)SCN1C(=O)c2ccccc2C1=O | inactive | –
c1ccc2c(c1)oc1ccccc12 | inactive | –
c1ccc2c(c1)-c1cccc3cccc-2c13 | inactive | –
OCCCl | inactive | –
N#CC(Br)(Br)C(N)=O | inactive | –

System: not listed separately
Assay: Tanguay_ZF_120hpf_SWIM_legacy: (Legacy) Oregon State University Tanguay Lab 120 Hour Post-fertilization zebrafish Assay for Swim Bladder Malformation (AID 2283654);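 note: swim bladder malformation in each larva scored yes or no under brightfield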
Method in brief: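 Embryos lacking chorions were exposed individually and statically to test chemical from 6 to 120 hpf at 28C, with 0.64% DMSO as vehicle. At 120 hpf, swim bladder malformation was recorded as present or absent by brightfield microscopy.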

SMILES | outcome | AC50
CC(C)(C)C(O)(CCc1ccc(Cl)cc1)Cn1cncn1 (configuration not stated) | inactive | –
O=[N+]([O-])c1ccc(Oc2ccc(Cl)cc2Cl)cc1 | inactive | –
[Cl-].[Cl-].[Hg+2] | – | 1.02 µM (active)
C=CCc1ccc2c(c1)OCO2 | inactive | –
Nc1ccc(Cc2ccc(N)cc2)cc1 | inactive | –
Oc1ccccc1Cl | inactive | –
Clc1ccc(Cl)c(Cl)c1 | inactive | –
Nc1ccc(Oc2ccc(N)cc2)cc1 | inactive | –
Nc1ccc(N=Nc2ccccc2)cc1 | inactive | –
O=C(O)C1C2CCC(O2)C1C(=O)O (configuration not stated) | inactive | –
O=P(OCCCl)(OCCCl)OCCCl | inactive | –
OCCOCCO | inactive | –
OCCCl | inactive | –
CCN(CC)N=O | inactive | –
C[N+](C)(C)CC1CO1 (configuration not stated) | inactive | –
N#CC(Br)(Br)C(N)=O | inactive | –
OCCCBr | inactive | –
O=[N+]([O-])C(Br)(CO)CO | inactive | –

System: not listed separately
Assay: Tanguay_ZF_120hpf_TRUN_legacy: (Legacy) Oregon State University Tanguay Lab 120 Hour Post-fertilization zebrafish Assay for Truncated Body (AID 2283655)
Method in brief: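 Single dechorionated zebrafish embryos received test chemical from 6 hpf in 0.64% DMSO, kept at 28C. At 120 hpf, brightfield inspection noted any truncated body.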

SMILES | outcome | AC50
c1ccc(NNc2ccccc2)cc1 | inactive | –
Cc1ccc(N=C=O)cc1N=C=O | inactive | –
O=[N+]([O-])c1ccc(Oc2ccc(Cl)cc2Cl)cc1 | inactive | –
[Cl-].[Cl-].[Hg+2] | – | 3.83 µM (active)
C=CCc1ccc2c(c1)OCO2 | inactive | –
CCC12COCN1COC2 | inactive | –
Oc1ccccc1Cl | inactive | –
Nc1ccc(N=Nc2ccccc2)cc1 | inactive | –
O=Cc1ccco1 | inactive | –
CCCCOC(=O)c1ccccc1C(=O)OCc1ccccc1 | inactive | –
O=P(OCCCl)(OCCCl)OCCCl | inactive | –
COP(=S)(OC)SCN1C(=O)c2ccccc2C1=O | inactive | –
OCCOCCO | inactive | –
c1ccc2c(c1)oc1ccccc12 | inactive | –
c1ccc2c(c1)-c1cccc3cccc-2c13 | inactive | –
CCN(CC)N=O | inactive | –
C[N+](C)(C)CC1CO1 (configuration not stated) | inactive | –
N#CC(Br)(Br)C(N)=O | inactive | –
OCCCBr | inactive | –

System: not listed separately
Assay: Tanguay_ZF_120hpf_NC_legacy: (Legacy) Oregon State University Tanguay Lab 120 Hour Post-fertilization zebrafish Assay for Notochord and Tail Malformation (AID 2283656)
Method in brief: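 Dechorionated 5D zebrafish, 1/well from 6 hpf; static exposure to 120 hpf, 28C, sealed, dark; final DMSO 0.64% v/v. NC scored binary (present/absent); dead embryos not scored. Fit vs DMSO baseline, gain direction.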

SMILES | outcome
c1ccc(NNc2ccccc2)cc1 | inactive
CC(C)(C)C(O)(CCc1ccc(Cl)cc1)Cn1cncn1 (configuration not stated) | inactive
Cc1ccc(N=C=O)cc1N=C=O | inactive
c1ccc(N=Nc2ccccc2)cc1 | inactive
C=CCc1ccc2c(c1)OCO2 | inactive
CCNS(=O)(=O)C(F)(F)C(F)(F)C(F)(F)C(F)(F)C(F)(F)C(F)(F)C(F)(F)C(F)(F)F | inactive
CCC12COCN1COC2 | inactive
Nc1ccc(Cc2ccc(N)cc2)cc1 | inactive
Clc1ccc(Cl)c(Cl)c1 | inactive
Nc1ccc(Oc2ccc(N)cc2)cc1 | inactive
O=Cc1ccco1 | inactive
CCCCOC(=O)c1ccccc1C(=O)OCc1ccccc1 | inactive
O=C(O)C1C2CCC(O2)C1C(=O)O (configuration not stated) | inactive
COP(=S)(OC)SCN1C(=O)c2ccccc2C1=O | inactive
OCCOCCO | inactive
c1ccc2c(c1)oc1ccccc12 | inactive
c1ccc2c(c1)-c1cccc3cccc-2c13 | inactive
OCCCl | inactive
CCN(CC)N=O | inactive
C[N+](C)(C)CC1CO1 (configuration not stated) | inactive
OCCCBr | inactive
O=[N+]([O-])C(Br)(CO)CO | inactive

System: Thyroperoxidase (TPO), gene 54314
Assay: CCTE_Simmons_AUR_rTPO: CCTE's Amplex UltraRed Assay for Thyroperoxidase (TPO) Inhibition, Simmons Lab (AID 2283662);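 for AC50: potency for loss of signal meaning inhibition of peroxidase activity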
Method in brief: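 Rat thyroid microsomes (5 ug protein) were incubated with test compound (8 concentrations, 5 nM–87.5 uM final, 0.5% DMSO), 25 uM Amplex UltraRed and 300 uM H2O2 in 200 mM phosphate buffer for 30 min at 37C in the dark; fluorescence read at 544/590 nm.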

SMILES | outcome | AC50
c1ccc(NNc2ccccc2)cc1 | inactive | –
Cc1ccc(N=C=O)cc1N=C=O | – | 16.9 µM (active)
C=CCc1ccc2c(c1)OCO2 | – | 36.4 µM (active)
Nc1ccc(Cc2ccc(N)cc2)cc1 | – | 0.0776 µM (active)
Oc1ccccc1Cl | inactive | –
Nc1ccc(Oc2ccc(N)cc2)cc1 | – | 0.831 µM (active)
Nc1ccc(N=Nc2ccccc2)cc1 | – | 2.53 µM (active)
CCCCOC(=O)c1ccccc1C(=O)OCc1ccccc1 | inactive | –
COP(=S)(OC)SCN1C(=O)c2ccccc2C1=O | – | 12.9 µM (active)
N#CC(Br)(Br)C(N)=O | inactive | –

System: not listed separately
Assay: CCTE_Simmons_CellTiterGLO_HEK293T: Viability Assessment in CCTE's Assays for Thyroperoxidase (TPO) Inhibition, Simmons Lab (AID 2283665);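 for AC50: cells exposed to compound for 24 h before readout; actives reduce ATP signal below DMSO vehicle meaning cytotoxicity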
Method in brief: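 Cytotoxicity counter-screen: human HEK293T cells in low-serum (1% FBS) medium receive test chemical, 5 nM to 87.5 uM final, for 24 h; ATP is quantified by luciferase luminescence.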

SMILES | AC50 | outcome
c1ccc(NNc2ccccc2)cc1 | 19.1 µM (active) | –
Cc1ccc(N=C=O)cc1N=C=O | – | inactive
[Cl-].[Cl-].[Hg+2] | 0.939 µM (active) | –
C=CCc1ccc2c(c1)OCO2 | 66.7 µM (active) | –
Nc1ccc(Cc2ccc(N)cc2)cc1 | – | inactive
Oc1ccccc1Cl | – | inactive
Nc1ccc(Oc2ccc(N)cc2)cc1 | – | inactive
Nc1ccc(N=Nc2ccccc2)cc1 | 40.2 µM (active) | –
CCCCOC(=O)c1ccccc1C(=O)OCc1ccccc1 | 8.68 µM (active) | –
COP(=S)(OC)SCN1C(=O)c2ccccc2C1=O | 43.8 µM (active) | –
N#CC(Br)(Br)C(N)=O | – | inactive
